The results in this text go back to PubChem BioAssay AID493084 (National Center for Advancing Translational Sciences (NCATS), 2011).

In all, about 360,000 compounds went through this assay and about 650 (0.18%) were called active. Rule as the data show it: active = activation above about 30%; inactive = the rest. This excerpt belongs to a sample that is enriched for actives.

Thyrotropin-releasing hormone receptor (Homo sapiens), sequence (P34981 whole entry, looked up): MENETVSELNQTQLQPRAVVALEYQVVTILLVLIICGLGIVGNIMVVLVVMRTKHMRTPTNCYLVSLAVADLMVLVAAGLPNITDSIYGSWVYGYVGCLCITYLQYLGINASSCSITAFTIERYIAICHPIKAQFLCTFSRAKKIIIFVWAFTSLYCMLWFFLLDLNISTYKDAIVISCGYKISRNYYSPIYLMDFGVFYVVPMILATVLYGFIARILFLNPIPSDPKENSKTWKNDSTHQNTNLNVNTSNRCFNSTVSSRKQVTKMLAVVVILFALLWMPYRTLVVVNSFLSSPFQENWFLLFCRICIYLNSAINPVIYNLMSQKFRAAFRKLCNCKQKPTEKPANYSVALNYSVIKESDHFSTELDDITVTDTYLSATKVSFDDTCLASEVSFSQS

The assay concerns the target Thyrotropin-releasing hormone receptor (Homo sapiens) (UniProt P34981). Nature of the assay: qHTS for Small Molecule Agonists and Allosteric Enhancers of Human TRH Receptor: Primary Screen for Agonists. Also: 0% is about no effect. To be noted: TRHR cells, calcium flux fluo-8, FDSS agonist mode; at 2 µM; stronger effect = higher value. An outline of the steps:
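TRHR-expressing cells loaded with fluo-8 calcium dye; 23 nL library compound pin-transferred, kinetic FDSS fluorescence (Ex 480/Em 530) recorded about 180 s for agonist-induced calcium release, before a 10 nM TRH EC20 addition for potentiator mode.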
On the technique in general: Quantitative high-throughput screening tests each substance at several concentrations.
On to `Cc1ccc2nc(/C(C#N)=C/c3ccccc3F)[nH]c2c1`, for which the activation was 1.62% (inactive).
With `Cc1cc(S(=O)(=O)c2cc3ccc(O)c(C)c3oc2=O)ccc1F` the figure was 44.2% (active); with `Cc1ccc(Cn2ncc3c4sc(C)cc4n(C)c3c2=O)c(C)c1`, 0.195% (inactive).
Consider `N#CN1CCC(NS(=O)(=O)c2cccc(F)c2)C1` (configuration not stated), for which the activation is 0.751% (inactive).
With `CCN(CC)c1ccc2cc(C(N)=O)/c(=N\NC(=O)c3ccncc3)oc2c1` the figure was 81.7% (active).
Under `CCOC(=O)c1cc2c(=O)n3ccccc3nc2n(CCCOC)c1=NC(=O)C(C)Oc1ccccc1` (configuration not stated) stands 0.485% (inactive); under `Cc1ccc(NC(=O)c2oc3ccc(S(=O)(=O)N4CCCCC4)cc3c2C)cc1Cl`, 1.26% (inactive); under `Cc1ccccc1C(=O)Nc1sc2c(c1C(=O)N1CCC(C)CC1)CCCC2`, -0.34% (inactive).
Under `CCC(C)Nc1oc(-c2ccc(COc3ccc(Cl)cc3)o2)nc1C#N` (configuration not stated) stands 0.327% (inactive); under `Cc1ccc(C)c(N2CCN(C(=O)Cc3c(C(=O)O)c(C)cn3C)CC2)c1`, -0.0012% (inactive); under `CCCNC(=O)C(CC)n1nc(CC)n2c(cc3oc(C)cc32)c1=O` (configuration not stated), 0.892% (inactive).
In the case of `Cn1nnnc1Sc1ncnc2scc(-c3ccccc3[N+](=O)[O-])c12`, the activation was -0.547% (inactive).
With `COc1ccc(C(=O)Nc2nonc2-c2ccc(OC)c(OC)c2)cc1Cl` the figure was -1.06% (inactive); with `O=C(/C=C(O)/C=C/c1ccc(O)cc1)/C=C/c1ccc(O)cc1`, 150% (active).
In the case of `COc1ccc(CNC(=O)Cc2coc3ccc(C(C)C)cc23)cc1`, the activation is -0.0096% (inactive).
With `COc1cccc(N2CCN(C(=O)CCCCCn3c(=O)[nH]c4ccccc4c3=O)CC2)c1` the figure was -0.437% (inactive); with `Cc1nn(-c2ccc(N3CCCCC3)nn2)c(C)c1CCC(=O)NCc1ccc(F)cc1`, -0.372% (inactive); with `Cc1noc(/C=C/N(C)C)c1S(=O)(=O)N1CCCC(C(=O)Nc2cccc(F)c2)C1` (configuration not stated), -0.115% (inactive).
With `CC(NC(=O)CCc1cn(Cc2ccccc2Cl)c2ccccc12)c1ccccc1` (configuration not stated) the figure was 0.58% (inactive).
Under `CCOc1ccc2nc(N3CCC(C(=O)Nc4cc(C)ccc4C)CC3)sc2c1` stands -0.106% (inactive); under `Cc1ccc(S(=O)(=O)N2CCc3cc(C(=O)Nc4ccc(Cl)cc4C)ccc32)cc1`, 0.483% (inactive); under `COc1ccc(-n2c(SCC(=O)Nc3ccc(Cl)c(C)c3)nc3n[nH]c(C)c3c2=N)cc1`, 0.481% (inactive).
As for `CCOc1cc(/C=C(\C#N)C(=O)Nc2ccccc2C)ccc1OCc1cc(=O)n2nc(CC)sc2n1`, the activation is -1.33% (inactive).
Under `COc1ccc(-c2nc(Cn3c(=O)cc(C)c4c(C)nn(-c5ccccc5)c43)c(C)o2)c(OC)c1` stands 0.643% (inactive).
Under `Cc1cc(C)cc(NC(=O)CSc2nc3nccnc3c(=O)n2CCc2c[nH]c3ccccc23)c1` stands 0.728% (inactive); under `Cc1cccc(C)c1-n1ncc(C(=O)NCCCN2CCCCC2)c1C1CCN(C(=O)OC(C)(C)C)CC1`, 0.838% (inactive).
Under `Cc1ccc2cccc(NC(=O)C(C)Oc3ccc(C)c(C)c3)c2n1` (configuration not stated) stands 0.214% (inactive).
Regarding `CCc1ccccc1NC(=S)Nc1cc(OC)c(NC(=O)C(C)C)cc1OC`, the activation was 0.112% (inactive).
As to `O=C(Cc1ccc(Cl)cc1)NCC(c1cccs1)S(=O)(=O)c1ccc(Cl)cc1` (configuration not stated), the activation is -0.0259% (inactive).
Regarding `Cc1nn(C)cc1N1C(=O)c2cccc3c(N)ccc(c23)C1=O`, the activation was 172% (active).
Under `Cc1cccc2c(=O)cc(CSc3ccccc3NC(=O)C(C)C)[nH]c12` stands 0.235% (inactive); under `COc1ccc(CNC(=O)CCc2c(C)nn(-c3ccc(N4CCCC4)nn3)c2C)cc1`, 0.0444% (inactive).
With `O=C(CNC(=O)c1ccc(Cl)c(C(F)(F)F)c1)OC(C(=O)Nc1cc(C(F)(F)F)ccc1Cl)c1ccccc1` (configuration not stated), the activation was 1.33% (inactive).
With `O=C(O)CCC(=O)Nc1ccc(N2CCOCC2)cc1`, the activation was 0.0804% (inactive).
In the case of `CCOc1ccccc1NC(=O)Cn1c(=O)n(Cc2ccco2)c(=O)c2sc3ccccc3c21`, the activation is -0.0246% (inactive).
On to `COC(=O)C1=C(C)NC2=C(C(=O)c3ccccc32)C1c1ccc(-c2ccc(C(=O)O)cc2)o1` (configuration not stated), for which the activation was 46.3% (active).
With `COc1ccc(CCNC(=O)Cn2c(=O)cc(C(F)(F)F)c3c(C)nn(C)c32)c(OC)c1` the figure was -0.214% (inactive); with `Cc1cccc(C(=O)NCc2nnc(SC(C)C(=O)Nc3nnc(C)s3)n2C)c1` (configuration not stated), -0.0214% (inactive); with `COc1ccc(NC(=O)CSc2nc3ccccc3n2CC(=O)N2CCCCC2C)cc1` (configuration not stated), -0.312% (inactive).
As for `COc1cc(C(=S)NCc2ccccc2)cc(Br)c1O`, the activation was -0.891% (inactive).
On to `N#CN1CCC(NC(=O)c2ccc(F)cc2)CC1`, for which the activation was 1.13% (inactive).
Regarding `CCOC(=O)c1cc2cc(C)ccc2[nH]1`, the activation was 0.835% (inactive).
`CCOC(=O)c1c(C)oc2ccc(N(C(=O)c3ccncc3)S(=O)(=O)c3ccc(CC)cc3)cc12`: the activation is 0.327% (inactive).
As to `N#C/C(=C/c1ccc(N2CCCCC2)o1)C(=O)NCCc1c[nH]c2ccccc12`, the activation is 43.2% (active).
Turning to `CCC(CC)c1nn2cc(-c3ccccc3)nc2s1`, the activation was 6.57% (inactive).
Turning to `Cc1ccc(S(=O)(=O)N2CCCc3cc(NS(=O)(=O)c4cc(C)ccc4C)ccc32)cc1`, the activation is -0.123% (inactive).
With `CCc1ccc(N(CC)C(=O)CCn2cnc3onc(-c4ccc(F)cc4)c3c2=O)cc1` the figure was 0.0408% (inactive).
For `Cc1ccc2nc(-c3ccc(C)c(NC(=O)Cc4ccccc4)c3)oc2c1`, the activation was -0.54% (inactive).
With `COc1ccc(N2CCN(C3=NS(=O)(=O)C(c4cccc(Br)c4)=C3C)CC2)cc1`, the activation is -0.301% (inactive).
Regarding `CCOC(=O)CC1C(=O)NCCN1c1nc2c(C)cccn2c(=O)c1/C=C1\SC(=S)N(C(C)CC)C1=O` (configuration not stated), the activation was 52.4% (active).
Turning to `CCOC(=O)c1c(S(=O)(=O)N2CCC(C(=O)NCc3ccccc3OC)CC2)c(C)n(C)c1C`, the activation is -0.102% (inactive).
Under `Cc1cccc(C(C)C)c1NC(=O)C(NS(=O)(=O)c1cccc2nsnc12)c1ccccc1` (configuration not stated) stands -0.333% (inactive).
`N#C/C(=C\c1ccccc1F)c1nc2ccccc2c(=O)[nH]1`: the activation is 3.32% (inactive).
With `NC(=O)c1ccc(NC(=O)COC(=O)c2c3c(nc4ccccc24)/C(=C\c2ccc4c(c2)OCO4)CCC3)cc1` the figure was 50.8% (active); with `COc1ccccc1N1CCN(S(=O)(=O)CCNC(=O)COc2ccc(F)cc2)CC1`, -0.566% (inactive); with `COc1cccc(-c2ccc3c(c2)S(=O)(=O)c2cccc(C(=O)O)c2C3=O)c1OC`, 0.018% (inactive).
Consider `COc1cccc(-c2nnc3n(CCc4ccccc4)c(=O)c4ccccc4n23)c1O`, for which the activation was 0.407% (inactive).
In the case of `CCOC(=O)c1cccc(NC(=O)c2cc(CN3CCCC3)on2)c1`, the activation was 0.429% (inactive).
Under `COc1cc(C(=O)NCCS(=O)(=O)N2CCN(c3ccccc3)CC2)cc(OC)c1OC` stands 0.101% (inactive); under `Cc1cccc(-n2ncc(C(=O)N3CCN(c4ccc(Cl)cc4)CC3)c2C2CCN(C(=O)OC(C)(C)C)CC2)c1`, 3.67% (inactive); under `Cc1cccc(CC(=O)N2CC(=O)Nc3ccc(F)cc3C2c2ccccc2)c1` (configuration not stated), -0.138% (inactive).
For `COc1ccc(CNC(=O)c2cc3c(-c4ccccc4F)nn(C)c3s2)c(OC)c1`, the activation is -0.894% (inactive).
Under `CC1=C(c2ccc(F)cc2)S(=O)(=O)N=C1N1CCC(C(=O)NCCc2ccccc2C)CC1` stands 0.06% (inactive); under `Cc1cc2c(s1)c1cnn(Cc3c(F)cccc3Cl)c(=O)c1n2C`, -0.043% (inactive).
With `Cc1ccccc1C(=O)NCc1nc(-c2ccc(Cl)cc2)no1` the figure was -0.152% (inactive).
With `CCOC(=O)CNC(=O)c1cc2c(=O)n3cccc(C)c3nc2s1` the figure was -0.701% (inactive); with `CCOc1ccc(NC(=O)c2cnn(-c3ccccc3)c2-n2cccc2)cc1`, -2.32% (inactive).
For the compound `COC1=C/C(=C/c2c(N)n3nc(CC(=O)N4CCOCC4)sc3nc2=O)C=CC1=O`, the activation is 15.5% (inactive).
With `CCCN(CCC)c1nc2c(C)cccn2c(=O)c1/C=C1/SC(=S)N(Cc2ccco2)C1=O` the figure was 12% (inactive).
As to `O=C(O)c1ccc(CSc2nc3cccnc3n2Cc2cccc(F)c2)cc1`, the activation was -0.0878% (inactive).
With `O=C(CNC(=O)c1ccc(Cl)cc1Cl)OC(C(=O)Nc1cc(C(F)(F)F)ccc1Cl)c1ccccc1` (configuration not stated) the figure was -0.435% (inactive).
Under `Cc1cccc(N2CCN(c3c(CN4CCCC4)c(=O)oc4ccccc34)CC2)c1C` stands 0.139% (inactive).
With `Nc1ccc2nc3c(=O)[nH]c(=S)[nH]c3nc2c1` the figure was 35.9% (active); with `CCCN(CCC)C(=O)C1CCCN(c2ncnc3c2nc2n3CCCCC2)C1` (configuration not stated), -0.956% (inactive).
On to `CCN(CC)CCNC(=O)Cn1ncc2c3ccccc3n(Cc3ccccc3C)c2c1=O`, for which the activation is 1.76% (inactive).
As to `Oc1c(C(c2ccc(F)cc2)N2CCN(Cc3ccccc3)CC2)sc2nc(-c3ccco3)nn12` (configuration not stated), the activation is -0.524% (inactive).
Turning to `COc1cccc(CNC(=O)Cc2csc3nc(-c4ccccc4)cn23)c1`, the activation is -0.21% (inactive).
